{"source": "PubChem BioAssay AID1259339", "about": "(Broad Institute, 2017)", "note": "Activity calls are given as the source filed them.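 How the source made its calls: active means fitted AC50 no higher than ten times the top tested dose (cut at about 90 µM in these data); inconclusive means flat curve with 30 to 70% signal loss, or bad fit; inactive means AC50 beyond ten times the top dose.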"}
{"assay": "AlphaLISA signal interference compounds, dose response, artefact control, biochemical, TruHit kit (AID 1259339)", "conditions": "TruHit alphaLISA kit signal interference counterscreen; series mostly up to 80 µM; activity change, negative = signal loss: at the top concentration"}
{"smiles": "Cc1ccc(N2C(=O)c3ccccc3C2C(=O)c2ccc(O)cc2O)cc1", "note": "(stereo unspecified)", "activity change, negative = signal loss": "4.71% (inactive)"}
{"smiles": "COc1ccc(-c2ccc(CCC(=O)O)o2)cc1", "activity change, negative = signal loss": "-15.3% (inactive)"}
{"smiles": "C=CCNc1ncnc2c1CCN(C(=O)c1ccc(CSC)o1)CC2", "activity change, negative = signal loss": "10.8% (inactive)"}
{"smiles": "O=C(CCN1CCOCC1)c1ccc2c(c1)OCCO2", "activity change, negative = signal loss": "12.9% (inactive)"}
{"smiles": "Cc1ccc(C(=O)Nc2ccc(N3CCC(C(N)=O)(N4CCCCC4)CC3)c(C(=O)O)c2)cc1", "activity change, negative = signal loss": "-6.04% (inactive)"}
{"smiles": "O=C(COC(=O)c1cc(-c2cccs2)nc2ccccc12)NCc1ccco1", "AC50": "40.2 µM (active)"}
{"smiles": "COc1ccc2nc(-c3ccco3)c(-c3ccco3)nc2c1", "AC50": "35.1 µM (active)"}
{"smiles": "O=C(Nc1nc(-c2ccccn2)cs1)c1cccc(-n2cnnn2)c1", "activity change, negative = signal loss": "-1.96% (inactive)"}
{"smiles": "O=C1CC2(CCN(C(=O)Nc3ccccc3)CC2)CN1Cc1ccc(Cl)cc1", "activity change, negative = signal loss": "44.8% [at 38 µM] (inactive)"}
{"smiles": "O=C(CN1CCOC1=O)N1CCC2(CCC(=O)N(CCCn3ccnc3)C2)CC1", "activity change, negative = signal loss": "-4.31% (inactive)"}
{"smiles": "COc1ccc(S(=O)(=O)N2CCOCC2)cc1NC(=O)c1cccc(-n2cccc2)c1", "AC50": "36.1 µM (active)"}
{"smiles": "O=S(=O)(Nc1nc2ccc(S(=O)(=O)N3CCCCC3)cc2s1)c1ccccc1", "AC50": "76.8 µM (active)"}
{"smiles": "O=c1/c(=C/c2ccco2)sc2nc3ccccc3n12", "AC50": "> 160 µM (inactive)"}
{"smiles": "CCN1CCN(C(=O)c2cc(-c3ccco3)nc3ccccc23)CC1", "AC50": "> 160 µM (inactive)"}
{"smiles": "CCCN1CCCn2nc(CNC(=O)[C@@H](N)Cc3ccc(O)cc3)cc2C1", "activity change, negative = signal loss": "-11.3% (inactive)"}
{"smiles": "Cc1ccc(-c2nnc(-c3nc(Nc4nc5ccccc5s4)c4ccccc4n3)o2)cc1", "activity change, negative = signal loss": "-1.3% (inactive)"}
{"smiles": "CC(=O)c1ccc(NC(=O)c2noc3c2CCC3)cc1", "activity change, negative = signal loss": "10.7% (inactive)"}
{"smiles": "O=C(COC(=O)c1ccc(S(=O)(=O)NCc2ccco2)cc1)Nc1ccc(Cl)cn1", "AC50": "> 160 µM (inactive)"}
{"smiles": "Cc1ccc(N2NC(c3ccc(Br)cc3)=CCC2=O)cc1", "AC50": "66.7 µM (active)"}
{"smiles": "O=S(=O)(Nc1nccs1)c1ccc(-n2cccc2)cc1", "AC50": "18.8 µM (active)"}
{"smiles": "N#CNc1nc(O)cc(=O)[nH]1", "activity change, negative = signal loss": "18.1% (inactive)"}
{"smiles": "O=C1CS/C(=N\\N=C\\c2ccco2)N1c1ccccc1", "AC50": "30.8 µM (active)"}
{"smiles": "COc1ccc(NC(=O)c2nc(Nc3ccccc3)c3ccccc3n2)cc1", "activity change, negative = signal loss": "-15.3% (inactive)"}
{"smiles": "Cc1cnc(C)c(N2CCN(C(=O)[C@H]3CC[C@@H](N)C3)CC2)n1", "activity change, negative = signal loss": "-0.624% (inactive)"}
{"smiles": "NC(=O)C1(N2CCCCC2)CCN(c2ncc(NC(=O)c3ccc(Cl)cc3)cc2C(=O)O)CC1", "AC50": "81.9 µM (active)"}
{"smiles": "O=C(Nc1ccc2oc(-c3ccncc3)nc2c1)c1ccc2c(c1)OCCO2", "activity change, negative = signal loss": "2.45% (inactive)"}
{"smiles": "O=C(COC(=O)c1cc(-c2ccco2)nc2ccccc12)NCc1ccccc1", "AC50": "35.1 µM (active)"}
{"smiles": "O=C(Nc1nnc(-c2ccco2)s1)c1ccccc1", "activity change, negative = signal loss": "12.7% (inactive)"}
{"smiles": "CCn1ccnc1C1CCN(C(=O)CCn2c(C)nc3ccccc32)CC1", "activity change, negative = signal loss": "12.8% (inactive)"}
{"smiles": "NC(=O)C1(N2CCCCC2)CCN(c2ncc(NC(=O)c3ccccc3)cc2C(=O)O)CC1", "activity change, negative = signal loss": "-2.77% (inactive)"}
{"smiles": "Cc1cncc(-c2ccc(S(N)(=O)=O)cc2F)c1", "activity change, negative = signal loss": "-20% (inactive)"}
{"smiles": "Nc1ccc(-c2cccc(CN3CCCC3)c2)cc1", "activity change, negative = signal loss": "-10.3% (inactive)"}
{"smiles": "O=C(O)c1ccccc1/C=N/NC(=O)c1cc(-c2ccco2)nc2ccccc12", "AC50": "36 µM (active)"}
{"smiles": "N#Cc1c(N)oc(-c2ccco2)c1-c1ccco1", "AC50": "29.9 µM (active)"}
{"smiles": "OCc1ccc(O)c2ncccc12", "AC50": "> 160 µM (inactive)"}
{"smiles": "NC(=O)C1(N2CCCCC2)CCN(c2ncc(NC(=O)c3cccs3)cc2C(=O)O)CC1", "activity change, negative = signal loss": "3.86% (inactive)"}
